From PubChem BioAssay AID651789 (National Center for Advancing Translational Sciences (NCATS), 2012)
Records with an inconclusive call do not appear. Where a call stands in place of a potency, no number is given. Calls of active or inactive are those of the source. Calls come from the whole dose curve; as a rule, active = well fitted inhibition curve with a large enough effect; inconclusive = small, poorly fitted or top-dose-only effect; inactive = no such curve, though single readings can be large or run the other way.

Assay: Acumen qHTS Assay for Inhibitors of the mTORC1 Signaling Pathway in WT MEF Cells: Hit Validation; note: nearly all actives have a fitted effect of over 60% in size
Conditions: Acumen imaging; series mostly up to 37.3 µM
Outline: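 Read-out is immunofluorescent phospho-rpS6 (Ser235/236) normalised to PI-stained cell number, reported as % active cells using a 7.5 nM rapamycin threshold. Cells: WT or Tsc2-/-, p53-/- MEFs, compound-exposed 24 h at 37C; PI count also tracks viability.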
Potency is the fitted concentration of half-maximal effect.

Structure (SMILES)	Potency
Cc1ccc(S(=O)(=O)c2nnn3c2nc(NCc2cccs2)c2sccc23)cc1	inactive
COc1ccc(N(Cc2ccccc2)C(=O)c2nc(S(C)(=O)=O)ncc2Cl)cc1	2070 nM (active)
COC(=O)c1ccccc1NC(=O)Cn1c(=O)n(-c2ccc(C)cc2)c(=O)c2ccccc21	inactive
CS(=O)(=O)N(CC(=O)NCCc1ccccc1)c1cc(C(F)(F)F)ccc1Cl	inactive
Cc1ccc(NC(=O)Cn2cc(C(=O)C3CCCCC3)c3ccccc32)cc1	inactive
COc1ccc(NC(=O)c2c(NC(=O)COc3ccccc3)sc3c2CCC(C)C3)cc1 (stereo not given)	inactive
CC/C(=C(\c1ccccc1)c1ccc(OCCN(C)C)cc1)c1ccccc1	inactive
Cc1ccccc1Oc1nc2ccccn2c(=O)c1/C=C(\C#N)c1nc2ccccc2[nH]1	inactive
CCOc1ccc(C(=O)NCCc2sc(-c3ccc(C)cc3)nc2C)cc1	inactive
Cc1ccc(-c2nc3sccn3c2Nc2ccc(C)c(C)c2)cc1	inactive
CCCC1=Nc2cc(C(=O)NC3CCCC3)ccc2Sc2ccc(C)cc21	736 nM (active)
COc1ccc(/C=C/C(=O)Nc2ccc3nc(N4CCC(C)CC4)cc(C)c3c2)cc1OC	inactive
COc1ccc(-c2[nH]nc3nc(-c4cc(OC)c(OC)c(OC)c4)cc(C(=O)O)c23)cc1	inactive
C=CCc1c(C)nc2nc(SCC(=O)Nc3ccc(C)c(C)c3)nn2c1C	1170 nM (active)
CCn1c(=O)sc2cc(NS(=O)(=O)c3ccc(F)c(C)c3)ccc21	inactive
CCOc1ccc(NC(=O)N(Cc2c[nH]c3ccccc23)C2CCCCCC2)cc1	inactive
COc1cc(C2CC(=O)Nc3cc4c(cc32)OCCO4)cc(Br)c1OC (stereo not given)	52.1 nM (active)
Cc1ccc(-c2nnc(Nc3ccc(O)cc3)c3ccccc23)cc1S(=O)(=O)N1CCCCC1	inactive
COc1ccc(OC)c(Nc2c3c(nc4ccccc24)CCC3)c1	585 nM (active)
CC(C)(C)c1ccc(-c2nc(S(=O)(=O)c3ccccc3)c(N3CCOCC3)o2)cc1	inactive

Structure (SMILES)	Potency
CCOC(=O)c1ccc(N2C(=O)c3n[nH]c(-c4cccs4)c3C2c2cccc(F)c2)cc1 (stereo not given)	inactive
CCS(=O)(=O)c1ncc(Cl)c(C(=O)N(Cc2ccccc2)Cc2ccco2)n1	3290 nM (active)
COc1ccc(N2CC(c3nc(-c4cc(OC)c(OC)c(OC)c4)no3)CC2=O)cc1Cl (stereo not given)	inactive
Cc1ccc(NC(=O)CCNS(=O)(=O)c2cccc3nonc23)cc1Cl	inactive
COc1ccc(-c2n[nH]c3c2C(c2ccc(O)cc2)N(c2ccc(Br)cc2)C3=O)cc1 (stereo not given)	inactive
Cc1ccc(C(=O)CC2(O)C(=O)N(Cc3ccccc3)c3ccc(Br)cc32)cc1 (stereo not given)	inactive
CCN1C(=O)c2ccccc2Sc2ccc(NC(=O)Cc3ccc(OC)cc3)cc21	inactive
COC(=O)c1ccccc1NC(=O)CSc1n[nH]c(CC(C)C)n1	inactive
Cc1nn(C(C)C(=O)NC2CCC(C)CC2)c(=O)c2c1sc1ccccc12 (stereo not given)	inactive
O=C(CCn1cnc2onc(-c3ccc(F)cc3)c2c1=O)Nc1ccc(F)c(Cl)c1	inactive
Nc1nnc(SCC(=O)Nc2cccc(F)c2)s1	inactive
CCOC(=O)c1cnc2ccc(OCC)cc2c1NCCc1ccc(OC)c(OC)c1	inactive
COc1cc(C(=O)n2nc(C)c(Sc3ccc(Cl)cc3)c2C)cc(OC)c1OC	inactive
COc1cccc(/C=C(\C#N)c2nc3ccc(C)cc3[nH]2)c1	inactive
Cc1cc(C)c(NC(=O)c2sc3nc(C)cc(C)c3c2NC(=O)c2ccccc2)c(C)c1	inactive
CN(Cc1ccccc1)C(=O)CSc1c2c(nc3ccc(Cl)cc13)CCCC2	inactive
COc1ccc2cc(CNc3ccccc3)c(=O)n(CC(=O)Nc3ccc(C)cc3C)c2c1	inactive
Cc1c(C(=O)OCCOc2ccccc2)[nH]c2c1C(=O)CC(c1ccccc1)C2 (stereo not given)	65.6 nM (active)
COc1cc(Br)ccc1C1C(C(=O)Nc2ccc(C)cc2C)=C(C)Nc2nnnn21 (stereo not given)	inactive
COC(=O)c1cc2sc(C)cc2n1Cc1ccccc1	inactive
